# Laboratory results reported in PubChem BioAssay (NCI).
# “And” between values parts separate entries of the source, which are not always exact repeats. Equal values may be shown once. Compounds without any hit were thinned out: in the full panel of roughly 83,000, 20% have a hit.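 Testing used 96-well plates and a 48-hour single-concentration exposure. Example: -40 means 40% of the starting cells died.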 The source made the active and inactive calls. Rule for the calls: active = growth percent below 10; inactive = the rest.
# Test system: SK-OV-3 ovarian
# Assay: NCI-60 one-dose screen, 48 h (100 = growth as untreated, 0 = no growth, -100 = all killed)
# Conditions: 100 µM
row,SMILES,growth
1,CN(C)C(=O)c1ccc(SC(=S)NCc2ccccc2)cc1,108% (inactive)
2,O=C(Nc1c(Cl)cccc1Cl)Oc1cccc2cccnc12,18% (inactive)
3,O=C(Nc1cccc(Br)c1)Oc1cccc2cccnc12,102% (inactive)
4,O=C(O)c1c(Cl)c(Cl)c(Cl)c(Cl)c1-c1c2cc(I)c(=O)c(I)c-2oc2c(I)c(O)c(I)cc12,-73.9% (active)

# Test system: IGROV1 ovarian
# Assay: as above
# Conditions: 10 µM
row,SMILES,growth
1,CN(C)C(=O)c1ccc(SC(=S)NCc2ccccc2)cc1,116% (inactive)
2,COc1ccc(-c2cscc2N)cc1,91.1% (inactive)
3,O=C(Nc1c(Cl)cccc1Cl)Oc1cccc2cccnc12,27% (inactive)
4,O=C(Nc1cccc(Br)c1)Oc1cccc2cccnc12,106% (inactive)
5,O=C(O)c1c(Cl)c(Cl)c(Cl)c(Cl)c1-c1c2cc(I)c(=O)c(I)c-2oc2c(I)c(O)c(I)cc12,105% (inactive) and 80.5% (inactive) and -7.13% (active)
